Source: PubChem BioAssay AID1159580 (chemical genetic matrix, 2015)
Where “and” joins values, the source holds several entries; their conditions need not be identical. Equal entries are not always repeated. Screen size: about 5,500 compounds; about 2,000 (36%) were called active. Another 18% or so got no clear call; they are omitted. Cut-off read from the data, not from the text of the source: active = normalized growth mostly below about 0.91 (no sharp cut-off); inconclusive = no clear call, values can overlap the other calls; inactive = mostly above about 0.92. Some of the results follow.

Assay: chemical genetic growth profiling, strain panel (AID 1159580);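 note: tested at 20 µM; growth read once vehicle control cultures reached saturation at 30 °C; 1 = growth at the plate median or of vehicle wells; lower values mean less growth of the strain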
Settings: growth OD

Measured: normalized growth

CN1CCN(C2=Nc3cc(Cl)ccc3Nc3ccccc32)CC1
inactive: S. cerevisiae deletion strains, locus YJR066W, strain TOR1, stronger effect = lower value 0.997 | S. cerevisiae deletion strains, locus YJR075W, strain HOC1, stronger effect = lower value 0.982 | S. cerevisiae deletion strains, locus YKL009W, strain mrt4, stronger effect = lower value 1.01 | S. cerevisiae deletion strains, locus YKL068W, stronger effect = lower value 1.01 | S. cerevisiae deletion strains, locus YKL085W, strain MDH1 (second series), stronger effect = lower value 1.04 | S. cerevisiae deletion strains, locus YKL085W, strain MDH1, stronger effect = lower value 1.04 | S. cerevisiae deletion strains, locus YKL160W, strain elf1, stronger effect = lower value 0.972 | S. cerevisiae deletion strains, locus YKL190W, strain CNB1, stronger effect = lower value 1.02 | S. cerevisiae deletion strains, locus YKR001C, strain vps1, stronger effect = lower value 1.03 | S. cerevisiae deletion strains, locus YKR026C, strain gcn3, stronger effect = lower value 0.988 | S. cerevisiae deletion strains, locus YKR091W, strain srl3, stronger effect = lower value 0.98 | S. cerevisiae deletion strains, locus YLL001W, strain dnm1, stronger effect = lower value 0.984 | S. cerevisiae deletion strains, locus YLL026W, stronger effect = lower value 1 | S. cerevisiae deletion strains, locus YLL041C, strain sdh2, stronger effect = lower value 0.992 | S. cerevisiae deletion strains, locus YLR027C, strain aat2, stronger effect = lower value 0.988 | S. cerevisiae deletion strains, locus YLR039C, strain RIC1, stronger effect = lower value 1.25 | S. cerevisiae deletion strains, locus YLR058C, strain SHM2, stronger effect = lower value 1.01 | S. cerevisiae deletion strains, locus YLR102C, strain apc9, stronger effect = lower value 1.02 | S. cerevisiae deletion strains, locus YLR113W, strain HOG1, stronger effect = lower value 1.01 | S. cerevisiae deletion strains, locus YLR221C, strain rsa3, stronger effect = lower value 1.01 | S. cerevisiae deletion strains, locus YLR258W, strain gsy2, stronger effect = lower value 0.983 | S. cerevisiae deletion strains, locus YLR262C, strain YPT6 (second series), stronger effect = lower value 1.05 | S. cerevisiae deletion strains, locus YLR262C, strain YPT6, stronger effect = lower value 1.2 | S. cerevisiae deletion strains, locus YLR268W, strain sec22, stronger effect = lower value 1.01 | S. cerevisiae deletion strains, locus YLR320W, strain mms22, stronger effect = lower value 0.952 | S. cerevisiae deletion strains, locus YLR330W, strain CHS5, stronger effect = lower value 1.02 | S. cerevisiae deletion strains, locus YLR342W, strain FKS1 (second series), stronger effect = lower value 1.04 | S. cerevisiae deletion strains, locus YLR342W, strain FKS1, stronger effect = lower value 0.953 | S. cerevisiae deletion strains, locus YLR357W, strain rsc2, stronger effect = lower value 1.01 | S. cerevisiae deletion strains, locus YLR370C, strain arc18, stronger effect = lower value 0.984 | S. cerevisiae deletion strains, locus YLR371W, strain rom2, stronger effect = lower value 1.03 | S. cerevisiae deletion strains, locus YLR384C, strain iki3, stronger effect = lower value 0.984 | S. cerevisiae deletion strains, locus YLR418C, strain cdc73, stronger effect = lower value 0.955 | S. cerevisiae deletion strains, locus YML016C, strain PPZ1, stronger effect = lower value 1.01 | S. cerevisiae deletion strains, locus YML032C, strain rad52, stronger effect = lower value 0.935 | S. cerevisiae deletion strains, locus YML120C, strain ndi1, stronger effect = lower value 0.98 | S. cerevisiae deletion strains, locus YML124C, strain tub3, stronger effect = lower value 1.02 | S. cerevisiae deletion strains, locus YMR058W, strain fet3, stronger effect = lower value 0.982 | S. cerevisiae deletion strains, locus YMR078C, strain ctf18, stronger effect = lower value 1.02 | S. cerevisiae deletion strains, locus YMR125W, strain sto1, stronger effect = lower value 0.943 | S. cerevisiae deletion strains, locus YMR129W, stronger effect = lower value 0.99 | S. cerevisiae deletion strains, locus YMR205C, strain PFK2, stronger effect = lower value 0.977 | S. cerevisiae deletion strains, locus YMR223W, strain ubp8, stronger effect = lower value 1.02 | S. cerevisiae deletion strains, locus YMR231W, strain pep5, stronger effect = lower value 0.986 | S. cerevisiae deletion strains, locus YMR263W, strain SAP30, stronger effect = lower value 0.986 | S. cerevisiae deletion strains, locus YMR307W, strain GAS1, stronger effect = lower value 1.1 | S. cerevisiae deletion strains, locus YNL067W, strain RPL9B, stronger effect = lower value 0.974 | S. cerevisiae deletion strains, locus YNL071W, strain lat1, stronger effect = lower value 0.937 | S. cerevisiae deletion strains, locus YNL128W, strain TEP1, stronger effect = lower value 0.991 | S. cerevisiae deletion strains, locus YNL153C, strain GIM3, stronger effect = lower value 0.993 and 1.01 | S. cerevisiae deletion strains, locus YNL175C, strain NOP13, stronger effect = lower value 0.999 | S. cerevisiae deletion strains, locus YNL183C, strain NPR1, stronger effect = lower value 0.99 | S. cerevisiae deletion strains, locus YNL209W, strain ssb2, stronger effect = lower value 0.973 | S. cerevisiae deletion strains, locus YNL224C, strain SQS1, stronger effect = lower value 1.01 | S. cerevisiae deletion strains, locus YNL233W, strain BNI4, stronger effect = lower value 0.988 | S. cerevisiae deletion strains, locus YNL248C, strain rpa49, stronger effect = lower value 0.957 | S. cerevisiae deletion strains, locus YNL250W, strain rad50, stronger effect = lower value 0.966 | S. cerevisiae deletion strains, locus YNL271C, strain bni1, stronger effect = lower value 1.01 | S. cerevisiae deletion strains, locus YNL298W, strain CLA4, stronger effect = lower value 0.984 | S. cerevisiae deletion strains, locus YNL307C, strain MCK1, stronger effect = lower value 0.995 | S. cerevisiae deletion strains, locus YNL322C, strain KRE1 (second series), stronger effect = lower value 0.956 | S. cerevisiae deletion strains, locus YNL322C, strain KRE1, stronger effect = lower value 1.01 | S. cerevisiae deletion strains, locus YNR049C, strain mso1, stronger effect = lower value 0.99 | S. cerevisiae deletion strains, locus YNR052C, strain pop2, stronger effect = lower value 1.01 | S. cerevisiae deletion strains, locus YOL006C, strain TOP1, stronger effect = lower value 0.988 | S. cerevisiae deletion strains, locus YOL012C, strain htz1 2.02 | S. cerevisiae deletion strains, locus YOL147C, strain pex11, stronger effect = lower value 1.02 | S. cerevisiae deletion strains, locus YOR001W, strain rrp6, stronger effect = lower value 0.996 | S. cerevisiae deletion strains, locus YOR061W, strain CKA2, stronger effect = lower value 1.01 | S. cerevisiae deletion strains, locus YOR069W, strain VPS5, stronger effect = lower value 1.07 | S. cerevisiae deletion strains, locus YOR070C, strain gyp1, stronger effect = lower value 0.989 | S. cerevisiae deletion strains, locus YOR080W, strain dia2, stronger effect = lower value 0.974 | S. cerevisiae deletion strains, locus YOR083W, strain WHI5, stronger effect = lower value 0.92 | S. cerevisiae deletion strains, locus YOR106W, strain vam3, stronger effect = lower value 0.978 | S. cerevisiae deletion strains, locus YOR136W, strain idh2, stronger effect = lower value 1.02 | S. cerevisiae deletion strains, locus YOR144C, strain elg1, stronger effect = lower value 1.01 | S. cerevisiae deletion strains, locus YOR184W, strain ser1, stronger effect = lower value 1.03 | S. cerevisiae deletion strains, locus YOR231W, strain MKK1, stronger effect = lower value 1.01 | S. cerevisiae deletion strains, locus YOR265W, strain rbl2, stronger effect = lower value 0.993 | S. cerevisiae deletion strains, locus YOR270C, strain vph1, stronger effect = lower value 0.96 | S. cerevisiae deletion strains, locus YOR290C, strain snf2, stronger effect = lower value 0.943 | S. cerevisiae deletion strains, locus YOR316C, strain cot1, stronger effect = lower value 1.03 | S. cerevisiae deletion strains, locus YPL051W, strain arl3, stronger effect = lower value 0.965 | S. cerevisiae deletion strains, locus YPL055C, strain LGE1, stronger effect = lower value 0.93 | S. cerevisiae deletion strains, locus YPL078C, strain atp4, stronger effect = lower value 0.959 | S. cerevisiae deletion strains, locus YPL106C, strain sse1, stronger effect = lower value 0.999 | S. cerevisiae deletion strains, locus YPL240C, strain hsp82, stronger effect = lower value 0.979 | S. cerevisiae deletion strains, locus YPL241C, strain CIN2, stronger effect = lower value 1.05 and 1 | S. cerevisiae deletion strains, locus YPL256C, strain CLN2, stronger effect = lower value 1.05 | S. cerevisiae deletion strains, locus YPR119W, strain clb2, stronger effect = lower value 1.01 | S. cerevisiae deletion strains, locus YPR141C, strain kar3, stronger effect = lower value 1.02 | S. cerevisiae deletion strains, locus YPR163C, strain tif3, stronger effect = lower value 1.01 | S. cerevisiae deletion strains, locus YPR167C, strain met16, stronger effect = lower value 1.02 | S. cerevisiae deletion strains, strain wtn01, stronger effect = lower value 1 | S. cerevisiae strains, strain wild type, stronger effect = lower value 1.02
